Experimental data from the supplement of paper PMC6555819.

Tests used:
Assay in all cases: PBM binding z-score (relative to random genomic background probes); higher = stronger binding; sequences stand for … in GC…GCGATTGACAGCGTAGAATGAAGG
[1] = test system: PPARg:RXRa DBDmut IVT, anti-RXR (DBD mutation: RXRa K156A/R161A, NR concentration 270 nM, RXRa partner concentration 90 nM)
In short: (§1)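 For binding z-scores, the reference was random background probes on custom Agilent 4×180K protein-binding microarrays. These arrays were incubated 1 h with ligand-free nuclear receptor dimers in PBS pH 7.4, 2% milk, 0.02% Triton X-100, 1 mM DTT, 0.2 mg/mL BSA and 0.4 mg/ml salmon testes DNA. Fluorescence was scanned after antibody detection of each partner (one per run) and regression-normalized.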

[2] = test system: PPARg:RXRa IVT, anti-PPARg (NR concentration 270 nM, RXRa partner concentration 90 nM)
In short: as §1

[3] = test system: PPARg DBDmut:RXRa IVT, anti-PPARg (DBD mutation: PPARg1 K132A/R137A, NR concentration 270 nM, RXRa partner concentration 90 nM)
In short: as §1

[4] = test system: PPARg DBDmut IVT, anti-PPARg (DBD mutation: PPARg1 K132A/R137A, NR concentration 270 nM)
In short: as §1

[5] = test system: PPARg homodimer (NR concentration 180 nM)
In short: as §1

[6] = test system: PXR:RXRa (NR concentration 270 nM, RXRa partner concentration 90 nM)
In short: as §1

[7] = test system: PXR homodimer (NR concentration 270 nM)
In short: as §1

[8] = test system: RARa:RXR (NR concentration 270 nM, RXRa partner concentration 90 nM)
In short: as §1

[9] = test system: RARa homodimer (NR concentration 270 nM)
In short: as §1

[10] = test system: RARb:RXRa (NR concentration 270 nM, RXRa partner concentration 90 nM)
In short: as §1

| Sequence | PBM binding z-score [1] | PBM binding z-score [2] | PBM binding z-score [3] | PBM binding z-score [4] | PBM binding z-score [5] | PBM binding z-score [6] | PBM binding z-score [7] | PBM binding z-score [8] | PBM binding z-score [9] | PBM binding z-score [10] |
| --- | --- | --- | --- | --- | --- | --- | --- | --- | --- | --- |
| TCTGCTTGGTCAGTTGGTCAGCTAACGAGCTGCC | 0.546 | 0.646 | -0.341 | 0.287 | -1.35 | -0.535 | -1.14 | -0.645 | -1.41 | 0.775 |
| GCATATAGGTAATACAAGCTGAAAGTCCGATTGT | 3.93 | 2.4 | 0.865 | 0.595 | 0.219 | -0.13 | -0.000493 | 0.243 | 0.388 | -0.475 |
| CCGACTGGGGCAGAGGTTACCATACTCAGTACGA | 3.08 | 4.26 | -0.117 | -0.682 | 1.22 | 0.917 | -0.23 | 1.94 | -0.251 | 1.34 |
| CCTTACGAGTCACGAGGTTATAGCACGACGAGCG | 0.274 | 0.318 | 0.557 | 0.13 | 1.26 | 1.25 | 0.811 | 1.79 | 1.56 | 0.971 |
| ATTTCTAGGTAACCAAGTTCAGTGAATGCCGAAC | 5.61 | 4.97 | 2.81 | 3.03 | 1.16 | 2.1 | 1.89 | 0.832 | 1.02 | 1.49 |
| GGAACGAGGGCAAGTTGATAGCCGAGTTTGATGG | 3.6 | 2.74 | -0.528 | -0.707 | 0.106 | 0.822 | 0.247 | 0.442 | -0.485 | 2.88 |
| TAGCCTAGGTCAGCTCGGGCCAGTATACGCTATA | 1.01 | 1.73 | -1.19 | -1.03 | 0.105 | 1.77 | -0.949 | 1.39 | -0.994 | 3.65 |
| ATATCTAGGTTATCGGGTCATTCAGTTTGCGCAT | 7.52 | 7.5 | 1.81 | 3.17 | 3.91 | 3.94 | 8.08 | 3.87 | 2.26 | 2.89 |
| CCAGACAGGTGAGATGGTAACTCAGCCTCGATTA | 0.95 | 0.00345 | -0.391 | -0.721 | 0.16 | -0.343 | 0.189 | -0.347 | 0.738 | 0.229 |
| AGAATGAGGTTATACGTAGATCAGGGACGAAAGT | 3.78 | 2.16 | 1.14 | 1.42 | 0.4 | 1.12 | 0.405 | 1.49 | 0.392 | 1.42 |
| CCTACTGGGCCAAGGTCATCGATCAGTCAAAGCA | 4 | 4.6 | -0.807 | -0.598 | 1.98 | 3.71 | 0.25 | 4.34 | 0.517 | 3.65 |
| TCTAGCAGGCCAGAGCGTCACTCAAGAGGTACGG | 0.578 | -0.464 | -0.145 | -0.832 | -1.42 | -0.785 | -0.819 | -0.492 | -0.772 | -0.306 |
| TCATAAAGGTAAAGGTGAAAGTCGAACGATATGA | 2.88 | 3.1 | 1.14 | 0.528 | 1.69 | 1.3 | -0.127 | 2.37 | 0.551 | 2.66 |
| GCTAGTTGGTCAGTAAAAGGTAACACACCGGTCG | 0.651 | 0.622 | -0.712 | 0.0528 | 0.535 | 0.2 | 0.0944 | 0.372 | 0.548 | 1.03 |
| TCAATTAGTTGAAGGGCAACCGACGAGTCCGTTT | 1.84 | 0.225 | -0.0622 | 0.241 | -0.0858 | 0.533 | 0.791 | 0.357 | -0.199 | 1.54 |
| TCTTGTAGATCAATAGAGGTTAAGAAAGTGCGCT | 1.96 | 1.06 | 0.946 | 0.475 | 0.36 | 2.86 | 0.0612 | 1.67 | -0.172 | 0.91 |
| CTCGAAAGGTCGGTTCAGGTGAGTATACGGATAA | 0.179 | 0.896 | 0.489 | 0.134 | 0.753 | 2.53 | 0.887 | 2.11 | 0.864 | 2.96 |
| TCATATAGGTAAATCCTAGGTGAAAGTCCGATCT | 3.48 | 2.8 | 0.825 | 0.675 | -0.358 | 0.68 | 0.175 | 1.11 | 0.51 | 0.592 |
| ACTAACAGGCCAAGTTTGGGTCACTCAAACAAAG | 0.131 | 0.999 | -0.122 | 0.374 | 0.38 | 0.912 | -0.269 | 1.75 | -0.388 | 2.11 |
